PfHsp90 set2 = reduces growth (ATP signal) of yeast expressing P. falciparum Hsp90; AID 504621; 310,000 compounds, 0.32% hits; inhibition, % at 9.4 µM; S. cerevisiae expressing PfHsp90, BacTiter-Glo ATP, 48 h; yeast lacking PDR1 and PDR3 efflux regulators;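 active means every replicate shows inhibition above about 80%, whatever the replicate mean, limit read from the data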;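 further: 0% = DMSO neutral controls and 100% = 20 µM radicicol positive controls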
SKKanGAS inh = inhibitors of SKKanGAS S. pyogenes growth in kanamycin (SK-promoter or general growth effect). AID 1662. inhibition, % at 7.5 µM. BacTiter-Glo, 6 h. 300,000 compounds, 1.3% hits;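 active means mean replicate score, as percent of positive control median, at least 50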;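 further: strain carries kanamycin resistance gene driven by streptokinase promoter and grows in 40 µg/ml kanamycin; loss of luminescence reflects streptokinase promoter inhibition or plain growth inhibition; 0% = median of DMSO wells and 100% = positive control at its reference dose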
tim23-1 inh = growth inhibitors of tim23-1 mutant yeast; S. cerevisiae tim23-1 growth, BacTiter-Glo luminescence, 24 h; inhibition, % at 20 µM; 330,000 compounds, 1.3% hits; AID 463212;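 active means growth inhibition of the mutant yeast at or above 50%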;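 further: temperature-sensitive mutant grown at 25 °C; plate controls were DMSO-treated mutant yeast for no effect and medium wells lacking yeast for full effect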
TIM10 inh = TIM10 yeast growth inhibition; inhibition, % at 10 µM; AID 463195; 330,000 compounds, 1.4% hits; S. cerevisiae TIM10 strain growth, BacTiter-Glo luminescence, 24 h;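 active means inhibition of 40% or more at the single tested concentration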;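 further: wild-type TIM10 isogenic control strain grown at permissive 25 °C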
tim10-1 inh = tim10-1 yeast growth inhibition; S. cerevisiae tim10-1 ts strain growth, BacTiter-Glo, 24 h; inhibition, % at 20 µM; 330,000 compounds, 2.2% hits; AID 463190;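 active means inhibition of at least 40%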;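 further: mutant grown at 25 °C; 0% = DMSO wells with yeast and 100% = wells holding no yeast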
tim10-1 conf = tim10-1 yeast growth inhibition, confirmed | shares compounds with tim10-1 inh | S. cerevisiae tim10-1 ts strain growth, BacTiter-Glo, 24 h | inhibition, % at 20 µM | 7,400 compounds, 56% hits | AID 463213;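 active means inhibition of yeast growth at or above a set limit in either of two repeat tests at 20 µM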;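 further: tim10-1 mutant grown at permissive 25 °C to find synthetic lethal compounds; 0% = DMSO yeast wells and 100% = medium wells without yeast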
TIM10 conf = TIM10 yeast growth inhibition, confirmed. AID 463215. S. cerevisiae tim10 strain growth, BacTiter-Glo luminescence, 24 h. shares compounds with TIM10 inh. 4,600 compounds, 63% hits. inhibition, % at 10 µM;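 active means inhibition of yeast growth at or above a set limit in either of two replicates at 10 µM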;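 further: this counterscreen used the strain with wild-type TIM10; 0% = yeast with DMSO and 100% = medium wells lacking yeast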
* marks the source's active call; other numbers are inactive results; ? = inconclusive; · = no result given. Only some compounds are listed: those with a hit (about 4.4% of all), similar ones and a draw of the others.

SMILES	PfHsp90 set2	SKKanGAS inh	tim23-1 inh	TIM10 inh	tim10-1 inh	tim10-1 conf	TIM10 conf
O=C(NCc1ccco1)c1ccccc1Nc1ccc(F)cc1	-5	·	47	44*	52*	47*	36*
CC(C1CC1)N(Cc1ccccc1)C(=S)Nc1cccc(C(F)(F)F)c1 (stereo not drawn)	-50	-1	47	53*	49*	48*	0
Cc1ccc(C(=O)O/N=C(\N)c2ccccn2)cc1	54	4	38	35	38	·	·
Cc1ccc(CNC(=O)c2ccc(N3CCC4(CC3)CC(c3ccccc3)=NO4)c(NC(=O)c3ccc(Cl)c([N+](=O)[O-])c3)c2)cc1	-19	13	11	0	16	·	·
S=c1[nH]nc(-c2ccc(Br)cc2)n1Cc1ccccc1	-16	0	19	46*	42*	25	45*
CCN(CC)CCOC(=O)c1ccc(NC(=O)/C=C/c2cccs2)cc1	-23	-5	0	-3	15	·	·
COc1ccc(-c2csc(NC(=O)CSCC(=O)Nc3cc(C)on3)n2)cc1	-3	·	7	8	1	·	·
O=C(Nc1ccc(S(=O)(=O)N2CCCCC2c2cccnc2)cc1)c1ccccc1F (stereo not drawn)	-3	3	12	59*	52*	47*	43*
C/C(=N/Nc1ccccc1[N+](=O)[O-])c1ccc(C)c([N+](=O)[O-])c1	0	-8	3	13	-11	·	·
COc1cccc(C=Nc2cc(C(C)C)c(O)cc2C)c1O	4	·	·	·	·	·	·
Cc1ccsc1C(C(=O)NC(C)(C)C)N(C(=O)c1csnn1)c1ccccc1 (stereo not drawn)	-3	1	13	17	12	·	·
CCOc1ccc2c(c1)c1nnc(SCC3CCCO3)nc1n2C (stereo not drawn)	·	7	23	44*	46*	30*	47*
O=c1oc(-c2ccccc2)cc(Cl)c1Cl	117*	4	22	76*	81*	86*	78*
CC(Sc1nnc2n1CCCCC2)C(=O)Nc1ccc(S(N)(=O)=O)cc1 (stereo not drawn)	1	·	-6	-2	-13	·	·
CCC1CCCCN1S(=O)(=O)c1ccc2c(c1)CCN2C(=O)C1CCC1 (stereo not drawn)	17	1	6	56*	55*	45*	50*
COc1ccc(CCNC(=S)NC(=O)c2cccc(Cl)c2)cc1OC	·	5	35	40*	48*	30*	41*
N#C/C(=C\c1ccc(O)c(Br)c1)C(=O)N1CCCCC1	2	-4	23	2	15	·	·
CCOc1ccc(Nc2cc(C)nc(-n3nc(C)cc3C)n2)cc1	-1	87*	18	42*	44*	1	7
Cc1cc(N2CCC(C)CC2)nc(SCC(=O)c2ccccc2)n1	-3	9	34	41*	53*	34*	-37
CCOC(=O)n1c(=O)n(Cc2ccc(F)cc2)c2ccccc21	-16	2	29	-1	24	·	·
CC(OC(=O)C1CCCCC1)C(=O)Nc1cccc([N+](=O)[O-])c1 (stereo not drawn)	-9	·	28	15	13	·	·
Cc1cc(OC(=O)c2c(Cl)cc(Cl)cc2Cl)nc(C)n1	·	8	31	28	27	·	·
Cc1ccc2c(c1)sc(-c1ccc(N(C)C)cc1)[n+]2C	13	1	48	85*	70*	74*	82*
COc1ccc(NC(=O)/C(C#N)=C/c2c(C)nn(-c3ccc(F)cc3)c2Cl)cc1OC	-7	-4	44	49*	51*	45*	42*
Cc1cc(C)c2sc(N(CCCN(C)C)C(=O)c3ccc(S(=O)(=O)N4CCc5ccccc5C4)cc3)nc2c1	-17	10	1	3	3	·	·
SMILES	PfHsp90 set2	SKKanGAS inh	tim23-1 inh	TIM10 inh	tim10-1 inh	tim10-1 conf	TIM10 conf
O=C(c1ccc2c3n(nc2c1)-c1ccccc1CO3)N1CCOCC1	29	37	49	41*	48*	51*	31*
Cc1ccc(C(=O)OCc2cc(=O)n3c(C)csc3n2)s1	-14	·	39	8	1	·	·
CCN1C(=O)C(=O)N(CC(=O)NC(C)CCc2ccccc2)C1=O (stereo not drawn)	-3	·	-1	9	9	·	·
O=C(c1ccco1)N1CCN(c2ncnc3scc(-c4ccccc4)c23)CC1	13	5	28	44*	47*	42*	-3
CCn1nccc1C(=O)Nc1ccc(Cl)cn1	-20	2	6	19	20	·	·
CN(CC(=O)Nc1ccccc1Cl)CC(=O)c1c(N)n(Cc2ccccc2)c(=O)n(C)c1=O	8	·	6	2	-10	·	·
Cc1ccc(S(=O)(=O)N2CCN(C(=O)COC(=O)c3nc(Cl)ccc3Cl)CC2)c(C)c1	4	·	·	·	·	·	·
O=C(c1cc(-c2ccc3c(c2)OCO3)on1)N1CCN(c2ccccc2)CC1	·	-3	40	44*	41*	31*	41*
CCN1CCN(C(=O)CN2C(=O)c3ccccc3S2(=O)=O)CC1	7	-2	-16	-1	-17	·	·
O=C(N/N=C/c1ccccn1)c1cc([N+](=O)[O-])cc([N+](=O)[O-])c1	10	16	20	48*	42*	11	8
CCN1CCCC1CNC(=O)c1ccc2c(c1)NC(=O)/C(=C\c1ccc(C)cc1)S2 (stereo not drawn)	2	9	20	-1	13	·	·
O=C(CCN1C(=O)/C(=C/c2ccccc2Cl)SC1=S)NNC(=O)c1cccnc1	-15	7	25	2	-1	·	·
O=C(Nc1ccc(Cl)c([N+](=O)[O-])c1)ONC1=NCCCCC1	-1	1	41	54*	78*	77*	46*
C/C(=N\NC(=O)c1ccn(C)n1)c1ccco1	14	3	3	-4	-9	·	·
N/C(Cc1ccc([N+](=O)[O-])cc1)=N\OC(=O)Cc1ccc(Cl)cc1	-11	5	37	41*	66*	16	77*
c1ccc(Oc2nc(-c3ccccn3)nc3ccccc23)cc1	·	109*	47	50*	43*	23	19
O=S(=O)(NCCSCc1c(Cl)cccc1Cl)c1ccc2c(c1)OCCO2	25	?	48	50*	53*	45*	35*
COC(=O)c1cc(NC(=S)Nc2cc(Cl)cc(Cl)c2)cc(C(=O)OC)c1	-14	23	38	50*	49*	33*	24
Cc1cccc(C(=O)Nc2nnc(-c3ccncc3)o2)c1	·	-2	8	-6	10	·	·
